ClpP mod = qHTS Assay for Activators of ClpP | purified B. subtilis ClpP, FRET peptide cleavage, 20 min | Potency, µM (doses to about 57.5 µM) | hit rate 1.9% among 340,000; active means well fitted falling curve with a large enough effect; inconclusive means small, poorly fitted or top-dose-only effect; inactive means no such curve, though single readings can be large or run the other way; further: the source files actives as falling curves though it sought activators and does not explain the sign; nearly all actives have a fitted effect of over 65% in size
Target sequence (P80244 whole entry, looked up): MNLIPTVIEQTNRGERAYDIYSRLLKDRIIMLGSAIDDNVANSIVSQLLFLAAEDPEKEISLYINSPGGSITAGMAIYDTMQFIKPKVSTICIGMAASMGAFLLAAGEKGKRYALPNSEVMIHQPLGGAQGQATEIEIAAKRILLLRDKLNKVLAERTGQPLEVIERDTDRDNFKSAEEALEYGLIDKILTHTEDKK
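ClpP 10 microg/mL final, pH 8 Tris/KCl buffer with BSA, glycerol, Tween-20; compound pinned in; FRET-FV substrate; RT 20 min; Ex320/Em430; ΔFRET vs ADEP 5.8 microM, DMSO, no enzyme.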
DT40 TDP1 no CPT = qHTS for Inhibitors of human tyrosyl-DNA phosphodiesterase 1 (TDP1): qHTS in cells in absence of CPT; DT40 Tdp1-/- hTDP1 cells, no CPT, ATP luminescence, 48 h; Potency, µM (series often up to 46.2 µM), most hits filed as inhibitors; hit rate 15% among 420,000; further: nearly all actives have a fitted effect of over 55% in size
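Luminescent ATP content (CellTiter-Glo) served as the growth readout. Knockout chicken DT40 cells expressing human TDP1 were exposed to compounds without camptothecin for a minimum 48 hr at 37 °C.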
DT40 TDP1 CPT = qHTS for Inhibitors of human tyrosyl-DNA phosphodiesterase 1 (TDP1): qHTS in cells in presence of CPT; chicken DT40 Tdp1-/-;hTDP1 cells + 20 nM CPT, ATP luminescence, 48 h; Potency, µM (titrated, usually from 46.2 µM), most hits filed as inhibitors; hit rate 12% among 420,000; AID 686979, 2013; further: nearly all actives have a fitted effect of over 55% in size
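Cell growth measured by CellTiter-Glo luminescence after a minimum 48 h, 37 C compound exposure with 20 nM CPT in Tdp1-knockout DT40 cells stably expressing hTDP1, seeded 400/well; qHTS titration format.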
TDP1 inh = qHTS Assay for Inhibitors of Tyrosyl-DNA Phosphodiesterase (TDP1); Potency, µM (titrated, usually from 130 µM), actives largely listed as inhibitors; Tyrosyl-DNA phosphodiesterase 1 (Homo sapiens), Q9NUW8; recombinant TDP1, AlphaScreen DNA substrate cleavage; hit rate 0.28% among 350,000; further: nearly all actives have a fitted effect of over 40% in size
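E. coli-derived human Tdp1, 1 nM final. Cpd preinc 15 min RT; substrate 15 nM final, 5 min RT; AS bead mix 10 ug/ml final, 10 min RT. Signal loss = tyrosine-FITC cleavage. No-enzyme wells = max signal.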
A number is an active result; ! = a repeat was not active; [ ] = another dose, or the depositor's remark. A selection: hits, their analogues and other compounds. The true share with any hit is near 17%. Unless noted, the call rests on the fitted dose curve; in most records, active means well fitted curve in the direction sought with a large enough effect; inconclusive means small, poorly fitted or top-dose-only effect, or another doubt; inactive means no such curve, though single readings can be large; an effect the other way counts as inactive or inconclusive.

`CCc1ccc(NC(=O)CSc2nc(NS(=O)(=O)c3ccccc3)cc(=O)[nH]2)cc1` gave DT40 TDP1 no CPT 16µM and DT40 TDP1 CPT 26µM.
`CCc1ccc(C(=O)c2cn(CC(=O)Nc3ccc4c(c3)OCCO4)c3ccc(F)cc3c2=O)cc1` gave ClpP mod inactive, DT40 TDP1 no CPT inactive, DT40 TDP1 CPT inactive and TDP1 inh inactive.
O=C(Nc1ccc2c(c1)OCCO2)C(CCc1ccccc1)N(Cc1ccccc1)Cc1ccccc1 (stereo not given) was read as ClpP mod inactive, DT40 TDP1 no CPT inconclusive and DT40 TDP1 CPT inconclusive.
CCC1CN(C(=O)NCc2ccc(C)cc2)c2cc(C)ccc2O1 (stereo not given) was read as ClpP mod inactive, DT40 TDP1 no CPT 14.6µM!, DT40 TDP1 CPT 23.1µM and TDP1 inh inactive.
CC(C)C[C@@H](CN1CCCC1CN1C(=S)NC[C@@H]1Cc1ccccc1)N1C[C@H](Cc2ccc(O)cc2)N(CC2CCCCC2)C1=S (stereo not given in full) was read as ClpP mod inactive, DT40 TDP1 no CPT 18µM and DT40 TDP1 CPT inconclusive.
For Nc1ccc(-c2cc3ccccc3c(=O)o2)cc1 the results were ClpP mod inactive, DT40 TDP1 no CPT inconclusive, DT40 TDP1 CPT inconclusive and TDP1 inh inactive.
`O=c1cc(-c2ccncc2)oc2c1ccc1ccccc12` gave ClpP mod inactive, DT40 TDP1 no CPT 23µM and DT40 TDP1 CPT inconclusive.
N#Cc1cccc(S(=O)(=O)NCCOc2ccccc2F)c1 was read as ClpP mod inactive, DT40 TDP1 no CPT inactive, DT40 TDP1 CPT inactive and TDP1 inh inactive.
COC(=O)CCC(=O)Nc1cccc(C(=O)Nc2cccc(Cl)c2)c1 was read as ClpP mod inactive, DT40 TDP1 no CPT inactive, DT40 TDP1 CPT inactive and TDP1 inh inactive.
For C/C=C/c1ccc2oc(-c3ccc(O)cc3)c(C)c2c1 the results were DT40 TDP1 no CPT inactive[9.04 µM], DT40 TDP1 CPT inactive[9.04 µM] and TDP1 inh inactive.
`O=c1oc2ccccc2n1CSc1nc2ccccc2s1` gave ClpP mod inactive, DT40 TDP1 no CPT 13µM, DT40 TDP1 CPT inactive and TDP1 inh inactive.
CCOc1ccc(NC(C)c2cc(Cl)ccc2O)cc1 (stereo not given) was read as ClpP mod inactive, DT40 TDP1 no CPT inactive, DT40 TDP1 CPT inactive and TDP1 inh inactive.
CC1=C(C(=O)Nc2cccc(C(=O)N3CCC(C(N)=O)CC3)c2)SCCO1 was read as ClpP mod inactive, DT40 TDP1 no CPT inactive, DT40 TDP1 CPT inactive and TDP1 inh inactive.
Screening O=C(NC1CCCCC1)C(c1ccc2ncccc2c1)N(Cc1ccc2c(c1)OCO2)C(=O)c1cccs1 (stereo not given) returned ClpP mod inactive, DT40 TDP1 no CPT inconclusive, DT40 TDP1 CPT 18.4µM and TDP1 inh inactive.
For COc1cccc(CNCCSc2nnnn2C)c1OCc1ccccc1F the results were ClpP mod inactive, DT40 TDP1 no CPT inconclusive, DT40 TDP1 CPT inconclusive and TDP1 inh inactive.
Screening COc1ccc(-c2cc3cccc(OC)c3oc2=O)cc1 returned ClpP mod inactive, DT40 TDP1 no CPT inactive and DT40 TDP1 CPT inactive.
`CC(NCc1cc(Br)ccc1OCC(N)=O)C12CC3CC(CC(C3)C1)C2` (stereo not given) gave ClpP mod inactive, DT40 TDP1 no CPT 18.4µM and DT40 TDP1 CPT inconclusive.
For CC(=O)Nc1nc(-c2ccccc2)c(-c2ccccc2)o1 the results were DT40 TDP1 no CPT inactive, DT40 TDP1 CPT inactive and TDP1 inh inactive.
Screening COc1cc(OC)cc(C(=O)Nc2nc(-c3ccccc3)c(-c3ccccc3)o2)c1 returned ClpP mod inactive, DT40 TDP1 no CPT 10.3µM, DT40 TDP1 CPT 7.31µM and TDP1 inh inactive.
`COc1cc(C(=O)OCC(=O)NCC2CCCCC2)ccc1OCC(C)C` gave DT40 TDP1 no CPT inconclusive, DT40 TDP1 CPT inconclusive and TDP1 inh inactive.
CC(=O)Nc1cc(-c2cccc(NS(C)(=O)=O)c2)cn2c(-c3cccc(C(F)(F)F)c3)cnc12 was read as ClpP mod inactive, DT40 TDP1 no CPT 18µM and DT40 TDP1 CPT 18µM.
`O=c1cnc2cnc(N3CCOCC3)nc2n1C1CC1` gave DT40 TDP1 no CPT inactive and DT40 TDP1 CPT inactive.
For COC(=O)c1oc2ccc(OC)cc2c1N the results were ClpP mod 16µM, DT40 TDP1 no CPT inactive, DT40 TDP1 CPT inactive and TDP1 inh inactive.
Screening COc1cc2[nH]c(=O)n(CCCC(=O)N(C)Cc3ccccc3)c(=O)c2cc1OC returned ClpP mod inactive, DT40 TDP1 no CPT inactive, DT40 TDP1 CPT inconclusive and TDP1 inh inactive.
COCCn1c(N)c(C#N)c2nc3ccccc3nc21 was read as ClpP mod inactive, DT40 TDP1 no CPT inactive, DT40 TDP1 CPT inactive and TDP1 inh inactive.
`CCOC(=O)c1c(NC(=O)c2ccc(OC)c(OC)c2)sc2c1CCCCC2` gave ClpP mod inactive, DT40 TDP1 no CPT inconclusive, DT40 TDP1 CPT inconclusive and TDP1 inh inactive[12.3 µM].
`O=C(O/N=C/c1ccc(Br)cc1)c1ccc(F)cc1` gave ClpP mod inactive, DT40 TDP1 no CPT inactive and DT40 TDP1 CPT inactive.
For CCCN(CC(=O)Nc1ccccc1C)C(=O)c1ccc(-c2ccc([N+](=O)[O-])cc2)o1 the results were ClpP mod inactive, DT40 TDP1 no CPT 20.6µM, DT40 TDP1 CPT inconclusive and TDP1 inh inactive.
For COc1ccc(Nc2oc(-c3cccs3)nc2C#N)cc1 the results were ClpP mod 14µM, DT40 TDP1 no CPT inactive, DT40 TDP1 CPT inactive and TDP1 inh inactive.
`CCOC(=O)Cc1cn2c(=O)cc(CSCC(=O)Nc3ccc(C)c(C)c3)nc2s1` gave ClpP mod inactive, DT40 TDP1 no CPT inconclusive, DT40 TDP1 CPT 18µM and TDP1 inh inactive.
Screening Cc1ccc(-n2ncc3c(NC(C)c4ccccc4)ncnc32)cc1 (stereo not given) returned ClpP mod inactive, DT40 TDP1 no CPT inconclusive, DT40 TDP1 CPT inconclusive and TDP1 inh inactive.
Cc1cccc(NC(=O)CNC(=O)c2cn(Cc3ccccc3)nc2-c2cccnc2)c1C was read as ClpP mod inactive, DT40 TDP1 no CPT inactive, DT40 TDP1 CPT inactive and TDP1 inh inactive.
O=C(NCCO)c1cn(C2CCCN(Cc3cccc(C(F)(F)F)c3)C2)nn1 (stereo not given) was read as DT40 TDP1 no CPT inactive and DT40 TDP1 CPT inactive[9.04 µM].
For COc1ccc(C(C)(NC(C)=O)c2nc(-c3cccc(C#N)c3)cs2)cc1 (stereo not given) the results were ClpP mod inactive, DT40 TDP1 no CPT 16.4µM and DT40 TDP1 CPT 14.6µM.

Assay outcomes: PubChem BioAssay, National Center for Advancing Translational Sciences (NCATS)
